The text below walks through data of PubChem BioAssay (NCATS).

A short description of assay [1]: Primary qHTS for inhibitors of nuclear receptor binding SET domain protein 2 (NSD2) in an RCH-ACV wild type WT cells (2C) (AID 1645877). Also: nearly all actives have a fitted effect of over 70% in size. Also: potency is read from the fitted curve at half-maximal effect. As to activity change, negative = cell killing: % is scaled to controls: 0 for no effect and ±100 for the full control effect.
Assay [2] concerns the target Glutathione peroxidase 1 (Homo sapiens) (UniProt P07203). Briefly: Primary qHTS Assay for Inhibitors of Recombinant Selenoprotein Glutathione Peroxidase 1 (GPX1) (AID 1845191). Also: nearly all actives have a fitted effect of over 65% in size. Also: potency is read from the fitted curve at half-maximal effect. As to activity, negative = inhibition: % is scaled to controls: 0 for no effect and ±100 for the full control effect. The method in brief:
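Recombinant GPX1 (10 nM final) was preincubated with compound for 30 min at room temperature, then reacted with 1 mM GSH, 0.5 mM CHP, 0.5 mM NADPH and 100 nM glutathione reductase; NADPH fluorescence (340/450 nm) was read at 0 and 15 min.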
On the technique in general: Quantitative high-throughput screening tests each substance at several concentrations.

In assay [3] the target is Phospholipid hydroperoxide glutathione peroxidase GPX4 (Homo sapiens) (UniProt P36969). Briefly: Primary qHTS Assay for Inhibitors of Recombinant Selenoprotein Glutathione Peroxidase 4 (GPX4) (AID 1845192). Also: nearly all actives have a fitted effect of over 65% in size. As to activity change, negative = inhibition: series mostly up to about 50 µM; % is scaled to controls: 0 for no effect and ±100 for the full control effect. In a few lines: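 GR-coupled readout: 100 nM GR, 1 mM GSH, 0.5 mM NADPH; NADPH fluorescence (ex 340/em 450 nm) read at t=0 and after 15 min RT. GPX4 200 nM, preincubated 30 min with compound; substrate 0.5 mM CHP.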
Chain of Phospholipid hydroperoxide glutathione peroxidase GPX4 (Homo sapiens) (P36969 whole entry, looked up): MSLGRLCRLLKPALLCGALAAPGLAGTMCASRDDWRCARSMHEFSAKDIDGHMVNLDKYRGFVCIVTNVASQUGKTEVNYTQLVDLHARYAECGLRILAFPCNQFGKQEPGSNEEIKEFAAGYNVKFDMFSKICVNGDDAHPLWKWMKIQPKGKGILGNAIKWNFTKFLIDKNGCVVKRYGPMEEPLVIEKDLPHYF

The target in assay [4] is Luciferin 4-monooxygenase (Photinus pyralis) (UniProt P08659). Briefly: Primary firefly luciferase (FLuc) qHTS assay for identification of artifact compounds. (AID 1845220). Also: nearly all actives have a fitted effect of over 60% in size.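 As to activity change, negative = inhibition: series mostly up to about 54 µM; plate controls were DMSO vehicle for no effect and no enzyme for full effect.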 In a few lines: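 Reaction readout was CCD-imaged luminescence, taken 5 min after adding 10 nM purified firefly enzyme to compound-treated wells holding 10 uM luciferin and ATP in pH 7.6 buffer.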
Assay [5] is described as follows: Primary fluorescence-based thiol-reactive (MSTI) qHTS assay for identification of artifact compounds. (AID 1845221).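 Also: series mostly up to about 54 µM; thiol-reactive compounds lower the probe fluorescence signal; nearly all actives have a fitted effect of over 65% in size.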 The method in brief:
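One-hour, room-temperature, dark incubation of compound with 4 uM MSTI in PBS (pH 7.4, 2% DMSO) precedes a fluorescence read at 525 nm excitation, 598 nm emission; Hill-equation fitting yields concentration-response values.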

The nature of assay [6]: Primary redox qHTS assay for identification of artifact compounds. (AID 1845223).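 Also: 0% = DMSO and 100% = reference compound.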 The method in brief:
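Amplex Red (25 uM) and HRP (250 mU/mL) in HBSS, with compounds for 15 min, then 250 uM DTT for 30 min, room temperature, dark. Fluorescence 525/598 nm read; normalized to DMSO and 10 uM DA3003; Hill fit.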

The subject of assay [7] is Nanoluciferase (engineered Oplophorus gracilirostris luciferase). Briefly: Primary Nanoluciferase (NLuc) qHTS assay for identification of artifact compounds. (AID 1845222).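 Also: NLuc secreted into diluted conditioned medium of S16 cells; series mostly up to about 54 µM; 0% = DMSO and -100% = no enzyme.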 In a few lines: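 Concentration-response data were obtained by luminescence after 5 min with Nano-Glo substrate at 1:100. The enzyme was diluted S16 NLuc-expressing cell medium, preincubated with compound for 15 min at RT. Curves were fitted with a 4-parameter Hill model.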

Values without a mark were called inactive. Results filed as inconclusive are left out. Activity calls are given as the source filed them. Calls follow the shape of the dose curve; as a rule, active = well fitted curve in the direction sought with a large enough effect; inconclusive = small, poorly fitted or top-dose-only effect, or another doubt; inactive = no such curve, though single readings can be large; an effect the other way counts as inactive or inconclusive.

Chain of Glutathione peroxidase 1 (Homo sapiens) (P07203 whole entry, looked up): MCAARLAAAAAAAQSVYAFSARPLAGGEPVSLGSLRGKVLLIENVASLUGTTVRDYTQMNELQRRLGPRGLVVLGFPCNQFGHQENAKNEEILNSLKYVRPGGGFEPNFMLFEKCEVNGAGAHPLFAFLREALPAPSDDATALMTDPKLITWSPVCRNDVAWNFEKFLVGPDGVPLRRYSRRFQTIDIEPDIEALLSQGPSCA

With `CCOC(=O)c1cc(C#N)c(N2CCC(C(=O)NS(=O)(=O)Cc3ccccc3)CC2)nc1C`, the Potency result in assay [1], in assay [2], in assay [3], in assay [4], in assay [5] and in assay [6] was “inactive” throughout.
With `CCC[C@@H]1O[C@@H]2C[C@H]3[C@@H]4CCC5=CC(=O)C=C[C@]5(C)[C@H]4[C@@H](O)C[C@]3(C)[C@]2(C(=O)CO)O1`, the Potency in assay [1] is 5.8 nM (active). Further, the Potency result in assay [2], in assay [3], in assay [4], in assay [5], in assay [7] and in assay [6] was “inactive” throughout.
Regarding `Cc1oc2ccccc2c1CNC(=O)NCc1cccs1`, the Potency result in assay [1], in assay [2], in assay [3], in assay [4], in assay [5] and in assay [6] was “inactive” each time.
For `COc1cc(O)c([C@@H](CC(=O)N2CC(C)CC(C)C2)c2ccc3c(c2)OCO3)c(OC)c1` (stereo partly specified), the Potency result in assay [1], in assay [2], in assay [3], in assay [4], in assay [5] and in assay [7] was “inactive” in each case. Moreover, the Potency result in assay [6] is “inactive”.
Regarding `CCCN1CCC(c2cccc(S(C)(=O)=O)c2)CC1`, the Potency entry in assay [1], in assay [2], in assay [3], in assay [4], in assay [5] and in assay [7] was “inactive” in each case. For the same molecule, the Potency result in assay [6] was “inactive”.
Consider `CC12CCC3c4ccc(O)cc4CCC3C1CC(OC1OC(C(=O)O)C(O)C(O)C1O)C2O` (stereo unspecified), for which the Potency entry in assay [1], in assay [2], in assay [3], in assay [4], in assay [5] and in assay [6] was “inactive” in each case.
Consider `CCCn1c(=O)c2[nH]c(-c3ccc(OCC(=O)O)cc3)nc2n(CCC)c1=O`, for which the Potency entry in assay [1], in assay [2], in assay [3], in assay [4], in assay [5] and in assay [7] was “inactive” each time. In assay [6], the Potency result was “inactive”.
Consider `Cc1ccc(Cc2c(C)nc3nc(SCC(=O)NCCN4CCNCC4)nn3c2C)cc1`, for which the Potency entry in assay [1], in assay [2], in assay [3], in assay [4], in assay [5] and in assay [7] was “inactive” each time. Besides, in assay [6], the Potency result was “inactive”.
Consider `O=C(c1ccc2nccnc2c1)N1CCCCC1`, for which the Potency result in assay [1], in assay [2], in assay [3], in assay [4], in assay [5] and in assay [7] was “inactive” throughout. Also, the Potency result in assay [6] was “inactive”.
Take `CC(C)(C)Nc1nc(Nc2ccc(C(N)=O)cc2)cc(N)c1C#N`: the results for the Potency in assay [1] and in assay [2] were 1450 nM (active) and 22700 nM (active), respectively. For the same molecule, the Potency result in assay [3], in assay [4] and in assay [7] was “inactive” throughout.
For the molecule `COc1cc(C2Oc3c(OC)cc(CCCO)cc3C2CO)ccc1O[C@H]1O[C@H](C)[C@@H](O)[C@H](O)[C@@H]1O` (stereo partly specified), the Potency result in assay [1], in assay [2], in assay [3], in assay [4], in assay [7] and in assay [6] was “inactive” in each case.
On to `O=C(O)C1CN(Cc2ccc(-c3nc4cc(Cc5ccccc5F)ccc4s3)c(F)c2)C1`, for which, in assay [1], the activity change, negative = cell killing was 2.02% [at 9.23 µM]. The activity, negative = inhibition in assay [2] is -8.84% [at 9.52 µM]; in assay [7], -0.199% [at 11.6 µM]. The activity change, negative = inhibition in assay [3] was 8.48% [at 9.73 µM]; in assay [4], -1.19% [at 11.6 µM]. For the same molecule, the redox activity (% of DA3003) in assay [6] was -6.07% [at 11.5 µM].
Turning to `OC[C@H]1O[C@@H](Oc2cc(O)c3c(c2)O[C@@H](c2ccc(O)cc2)[C@H](O)C3)[C@H](O)[C@@H](O)[C@@H]1O`, the Potency entry in assay [1], in assay [2], in assay [3], in assay [4], in assay [7] and in assay [6] was “inactive” in each case.
Regarding `COc1cc(O)c2c(c1)C1=CC(O)C(O)CC1(C)OC2=O` (stereo unspecified), the Potency result in assay [1], in assay [2], in assay [3], in assay [4], in assay [7] and in assay [6] was “inactive” each time.
`COc1cc(O)cc(C)c1C(=O)OC1C(CO)OC(OC2C(O)C(O)C(O)C(O)C2O)C(O)C1O` (stereo unspecified): the Potency entry in assay [1], in assay [2], in assay [3], in assay [4], in assay [7] and in assay [6] was “inactive” each time.
As to `C/C=C/C=C/C(=O)N1CC[C@]23c4ccccc4N[C@H]4N(C)c5cccc6c5[C@@]42CCN([C@H]6C2OC2(C)C)[C@H]13` (stereo partly specified), the Potency result in assay [1], in assay [2], in assay [3], in assay [4] and in assay [7] was “inactive” throughout.
On to `O=S(=O)(c1ccc(S(=O)(=O)n2cnc3ccccc32)cc1)N1CCCCCC1`, for which the Potency result in assay [1], in assay [2], in assay [3], in assay [4], in assay [7] and in assay [6] was “inactive” in each case.
In the case of `CC(C)CC1NC(=O)C2CC3(O)c4ccccc4NC3N2C1=O` (stereo unspecified), the Potency result in assay [1], in assay [2], in assay [3], in assay [4] and in assay [7] was “inactive” in each case.
Take `CC(O)/C=C/C1OC(=O)CC1Nc1ccc(C(=O)O)cc1` (stereo unspecified): the Potency entry in assay [1], in assay [2], in assay [3], in assay [4] and in assay [7] was “inactive” each time.
For the molecule `CC(O)CCC1C(CO[C@@H]2O[C@H](CO)[C@@H](O)[C@H](O)[C@H]2O)CC(O)CC1(C)C` (stereo partly specified), the Potency entry in assay [1], in assay [2], in assay [3], in assay [4] and in assay [7] was “inactive” each time.
`C[C@@H]1CC[C@]2(C(=O)O)CC[C@]3(C)C(=CCC4[C@@]5(C)C[C@@H](O)[C@H](O)[C@@](C)(CO)C5CC[C@]43C)C2[C@]1(C)O` (stereo partly specified): the Potency entry in assay [1], in assay [2], in assay [3], in assay [4] and in assay [7] was “inactive” throughout.
